Data on 40 molecules can be found in ChEMBL document CHEMBL1157539, “Thousands of chemical starting points for antimalarial lead identification” (Nature, 2010).

One experiment deals with Plasmodium falciparum. Nature of the experiment: GSK_TCMDC: Inhibition of Plasmodium falciparum 3D7 in whole red blood cells, using parasite LDH activity as an index of growth. Test compounds present at 2uM. It counts as functional.
On to `Cc1cc2nc(-c3ccc(C(=O)NC4CCN(Cc5ccccc5)CC4)cc3)[nH]c2cc1C`, for which the Inhibition – broadly, the percentage by which the read-out fell short of the control – is given as 93%.
`Cn1nc(-c2ccc(NC(=O)Nc3cc(C(F)(F)F)ccc3F)c(F)c2)c2cnc(NCCCN3CCOCC3)nc21.O=C(O)C(F)(F)F`: the Inhibition stood at 100%.
Same read-out and setting: with `COc1ccc2[nH]ccc(=NN=Cc3ccccc3Cl)c2c1` the figure was 100%.
The same measure, in the same setting: the figure for `CN(C)CCNc1nccc(N2CCc3ncnc(Nc4ccc(OCc5cccc(F)c5)c(Cl)c4)c3C2)n1` is 100%.
On the same count and under the same terms, the figure for `Br.CCCCCCCCn1ccc(=N)cc1` is 91%; for `Cc1cc(Cl)c(S(=O)(=O)NC(C)(C)C)cc1OCC(=O)NC1CCCCC1` it is 93%.
Consider `COC[C@H]1CCCN1Cc1ccc(-c2ccc(-c3nc4ccccc4[nH]3)s2)cc1`, for which the Inhibition came out at 95%.
On the same count and under the same terms, with `CCOc1c(Cl)cc(Cl)cc1CNCCCNc1nc2ccccc2[nH]1.Cl` the figure was 94%; with `CC(C)CNC(=O)c1cncc(-c2ccc(CN(C)C3CCN(C)CC3)cc2)c1.O=C(O)C(F)(F)F`, 100%; with `Cc1cc(N(C)C)nc(Nc2ccc(NC(=O)c3cccc(F)c3)cc2)n1`, 100%.
On the same count and under the same terms, with `CC1(C)N=C(NC(=O)c2cc([N+](=O)[O-])cc([N+](=O)[O-])c2)N=C(N)N1OCc1cccc2ccccc12` the figure was 94%; with `Cc1cccc2nc(-c3cccc(-c4cccc(CN5CCC(CO)CC5)c4)c3)[nH]c12.O=C(O)C(F)(F)F`, 100%.

For the next experiment, the system named is Plasmodium falciparum. Nature of the experiment: GSK_TCMDC: Inhibition of Plasmodium falciparum Dd2 in whole red blood cells, using parasite LDH activity as an index of growth. Test compounds present at 2uM. The experiment is classed as functional.
The molecule `COCCCNC(=O)C1CCN(C(c2ccc(Cl)cc2)c2ccc(Cl)cc2)CC1` displayed an Inhibition of 63%.
Still for that read-out and setting: the figure for `c1cc(Cc2ccc(Nc3c4ccccc4nc4ccccc34)cc2)cc(Nc2c3ccccc3nc3ccccc23)c1` is 100%.
The same measure, in the same setting: with `CS(=O)(=O)c1ccc(-c2cncc(Cl)n2)cc1` the figure was 95%.
`CCCC(CNCc1cccc(C)c1)CNc1cc(=O)c2ccccc2[nH]1` (configuration not stated): the Inhibition turned out to be 89%.
Regarding `CCN1CCN(CCCNc2c3ccc(Cl)cc3nc3ccc(OC)cc23)CC1.Cl`, the Inhibition is on record as 100%.
In turn, `COc1ccc2nccc([C@@H](O)CN3CCC(NC(=O)c4cc5cccnc5[nH]4)CC3)c2c1.Cl` yielded an Inhibition of 6%.
For `CS(=O)(=O)Cc1ccc(Nc2nccc(-c3c(-c4cccc(NC(=O)c5c(F)cccc5F)c4)nn4ccccc34)n2)cc1`, the Inhibition is on record as 75%.
Same read-out and setting: the figure for `O=C(NCCCCCN1CCCN(C(=O)Nc2ccc(F)c(C(F)(F)F)c2)CC1)C1CC1c1ccc(Cl)c(Cl)c1` (configuration not stated) is 1%; for `Br.Cc1cc(Br)c(OCCCON2C(=N)N=C(N)NC2(C)C)c(Br)c1` it is 97%; for `O=C(CCCCCNC(=O)c1ccc(O)c(-c2ccc(Cl)c(Cl)c2)c1)NCc1cccc(C(F)(F)F)c1` it is 10%.
For the molecule `CSc1nnc2n(Cc3ccccc3)c(=O)c3c(n12)-c1ccccc1CC31CCCCC1`, the Inhibition came to 0%.
The same measure, in the same setting: the figure for `O=C(Nc1ccc(N2CCNCC2)nc1)c1oc(-c2ccccc2)nc1C(F)(F)F` is 62%; for `Cc1[nH]c(C)c(-c2ccc(Oc3cccc(Cl)c3)cc2)c(=O)c1Cl` it is 97%.
Still for that read-out and setting: with `COc1ccc(/C=C/C(=O)NCCCCCN2CCC(c3c[nH]c4ccccc34)CC2)cc1O` the figure was 1%.
On to `O=C(NCc1ccc(C(F)(F)F)cc1)c1cccc(-c2nnc(-c3cccc(-c4cncnc4)c3)o2)c1`, for which the Inhibition is reported as 79%.
The molecule `O=C(Nc1cccc(Cl)c1Cl)Nc1ccnc2ccccc12` showed an Inhibition of 47%.
The molecule `Cc1cc(N(C)CCN(C)C)nc(Nc2ccc(Br)cc2)n1` came in with an Inhibition of 23%.
The molecule `CCOc1cc(C(=O)NCc2cc(Cl)cc(Cl)c2)ccc1-c1nc2cc(Cl)ccc2[nH]1` yielded an Inhibition of 5%.
On the same count and under the same terms, with `Cc1cnc(NCC2CCCCC2)nc1N[C@@H](CC(C)C)C(=O)Nc1ccccc1.O=C(O)C(F)(F)F` the figure was 55%; with `COC(=O)c1ccc(NC(=O)Nc2cccc(CCNCc3ccccc3)c2)cc1.O=C(O)C(F)(F)F`, 10%; with `Br.COc1ccc(CCCON2C(=N)N=C(N)NC2(C)C)cc1`, 94%.
Turning to `CC1CN(Cc2ccc(-c3cccc(-c4nc5cc(F)ccc5[nH]4)c3)cc2)CC(C)O1.O=C(O)C(F)(F)F` (configuration not stated), the Inhibition is 20%.
In turn, `Cl.O=C(Nc1ccc(Cl)cc1)Nc1cccc(-c2cc(CNCCc3ccccc3)oc2-c2ccncc2)c1` yielded an Inhibition of 92%.
On the same count and under the same terms, the figure for `COc1ccc(C2CCN(CCN3CCC(NC(=O)c4cccc(-c5ccncc5)c4)CC3)CC2)c(OC)c1` is 24%; for `COc1cccc(Nc2nnc(SCC(=O)NNC(=O)c3ccccn3)s2)c1` it is 95%; for `FC(F)(F)c1ccc2[nH]c(-c3cccc(-c4cccc(CN5CCN(c6ccncc6)CC5)c4)c3)nc2c1.O=C(O)C(F)(F)F` it is 99%.
On the same count and under the same terms, with `CCCOc1ccccc1C(=O)Nc1nonc1-c1ccc(OCC)c(OCC)c1` the figure was 89%; with `COc1ccc(-c2cccc(NC(=O)c3cccc(Cl)c3)c2)cc1CN(C)CCN(C)C.O=C(O)C(F)(F)F`, 73%; with `Cc1cc2nc(-c3ccc(C(=O)NC4CCN(Cc5ccccc5)CC4)cc3)[nH]c2cc1C`, 99%.
Molecule `Cn1nc(-c2ccc(NC(=O)Nc3cc(C(F)(F)F)ccc3F)c(F)c2)c2cnc(NCCCN3CCOCC3)nc21.O=C(O)C(F)(F)F` showed an Inhibition of 62%.
On the same count and under the same terms, with `COc1ccc2[nH]ccc(=NN=Cc3ccccc3Cl)c2c1` the figure was 99%; with `CN(C)CCNc1nccc(N2CCc3ncnc(Nc4ccc(OCc5cccc(F)c5)c(Cl)c4)c3C2)n1`, 97%.
In turn, `Br.CCCCCCCCn1ccc(=N)cc1` returned an Inhibition of 84%.
As for `Cc1cc(Cl)c(S(=O)(=O)NC(C)(C)C)cc1OCC(=O)NC1CCCCC1`, the Inhibition was determined as 53%.
In the case of `COC[C@H]1CCCN1Cc1ccc(-c2ccc(-c3nc4ccccc4[nH]3)s2)cc1`, the Inhibition turned out to be 58%.
`CCOc1c(Cl)cc(Cl)cc1CNCCCNc1nc2ccccc2[nH]1.Cl` showed an Inhibition of 1%.
Regarding `CC(C)CNC(=O)c1cncc(-c2ccc(CN(C)C3CCN(C)CC3)cc2)c1.O=C(O)C(F)(F)F`, the Inhibition is given as 84%.
As to `Cc1cc(N(C)C)nc(Nc2ccc(NC(=O)c3cccc(F)c3)cc2)n1`, the Inhibition came to 62%.
The same measure, in the same setting: with `CC1(C)N=C(NC(=O)c2cc([N+](=O)[O-])cc([N+](=O)[O-])c2)N=C(N)N1OCc1cccc2ccccc12` the figure was 20%.
Still for that read-out and setting: the figure for `Cc1cccc2nc(-c3cccc(-c4cccc(CN5CCC(CO)CC5)c4)c3)[nH]c12.O=C(O)C(F)(F)F` is 90%.
